Bioassay records as filed in PubChem.
The list is not random: actives were taken first. Their share in the collection is about 19%.
S-ASM inh – inhibitors of human secretory acid sphingomyelinase. P17405. placental ASM, HMU-PC fluorogenic substrate, 60 min. Potency, µM (titrated, usually from 57.5 µM), for the others: at the highest dose activity change, negative = inhibition, hits mostly inhibitors. 340,000 compounds, 0.006% hits; note: potency is the fitted concentration of half-maximal effect
Target sequence (P17405 47-631 limits assumed): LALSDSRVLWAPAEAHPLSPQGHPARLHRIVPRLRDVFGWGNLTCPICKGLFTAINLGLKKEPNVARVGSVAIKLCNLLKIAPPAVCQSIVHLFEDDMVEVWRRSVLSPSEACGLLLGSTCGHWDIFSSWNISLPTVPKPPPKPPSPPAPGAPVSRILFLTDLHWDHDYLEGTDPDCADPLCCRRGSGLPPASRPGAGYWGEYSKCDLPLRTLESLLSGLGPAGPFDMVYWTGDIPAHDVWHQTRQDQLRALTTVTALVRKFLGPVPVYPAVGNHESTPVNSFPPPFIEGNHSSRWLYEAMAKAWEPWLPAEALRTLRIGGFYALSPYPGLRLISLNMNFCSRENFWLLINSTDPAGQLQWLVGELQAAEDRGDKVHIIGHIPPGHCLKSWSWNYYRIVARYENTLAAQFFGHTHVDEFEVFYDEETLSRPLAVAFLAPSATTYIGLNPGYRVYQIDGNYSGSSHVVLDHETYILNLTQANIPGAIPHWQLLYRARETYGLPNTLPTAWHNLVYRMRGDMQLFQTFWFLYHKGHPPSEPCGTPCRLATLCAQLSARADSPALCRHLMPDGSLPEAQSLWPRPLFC
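Fluorogenic HMU-PC substrate (9 uM final) is turned over by placental ASM in 60 min at 37 C after a 10 min compound preincubation. Reaction ended by alkaline stop (pH 10), with fluorescence read at 386/447 nm.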
IL-1B inflam inh – inflammasome signaling inhibition, IL-1 beta readout; THP-1 LPS/ATP IL-1B secretion, AlphaLISA, 16 h; active compounds read low; activity change, % at 57.5 µM; 360,000 compounds, 4.7% hits; in the data active = activity change below about -50%; inconclusive = mostly about -30% to -49%; note: % is set by controls: 0 for no effect and ±100 for the full control effect
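THP-1 cells pretreated 1 hr with compounds (up to 57.5 uM final), then stimulated with LPS (250 ng/mL final) plus ATP (1.25 mM final); secreted IL-1B measured by AlphaLISA after 16 hr, decreased signal indicating inhibition.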
TGFb inhibitor – TGF-b pathway inhibition; 410,000 compounds, 1.2% hits; AID 588855; HepG2 CAGA-GFP TGF-b/SMAD3 reporter, GFP fluorescence, 18 h; TGF-beta stimulated, 500 pg/mL final; Potency, µM (doses to about 46.1 µM), inactives show top-dose activity, negative = inhibition, usual class: inhibitors; note: potency is the fitted concentration of half-maximal effect; % is set by controls: 0 for no effect and ±100 for the full control effect; nearly all actives have a fitted effect of over 65% in size
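Using HEPG2 CAGA-GFP reporter cells at 1000 cells/well, we pinned test compounds, stimulated with recombinant TGF-beta (500 pg/mL final) and measured total well GFP after 18 h.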
DT40 TDP1 CPT – DT40-hTDP1 cell growth loss with CPT; chicken DT40 Tdp1-/-;hTDP1 cells + 20 nM CPT, ATP luminescence, 48 h; Potency, µM (top dose mostly 46.2 µM), for inactives: top-dose activity change, negative = growth inhibition, usual class: inhibitors; 420,000 compounds, 12% hits; AID 686979; note: potency is the fitted concentration of half-maximal effect; % is set by controls: 0 for no effect and ±100 for the full control effect; nearly all actives have a fitted effect of over 55% in size
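Chicken DT40 Tdp1-/- cells complemented with human TDP1, 400 cells/well, exposed to compounds plus 20 nM camptothecin for at least 48 h at 37 C; viability read as ATP content by CellTiter-Glo luminescence.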
DT40 TDP1 no CPT – qHTS for Inhibitors of human tyrosyl-DNA phosphodiesterase 1 (TDP1): qHTS in cells in absence of CPT; DT40 Tdp1-/- hTDP1 cells, no CPT, ATP luminescence, 48 h; Potency, µM (series often up to 46.2 µM), for the others: at the highest dose activity change, negative = growth inhibition, hits mostly inhibitors; 420,000 compounds, 15% hits; note: potency is the fitted concentration of half-maximal effect; % is set by controls: 0 for no effect and ±100 for the full control effect; nearly all actives have a fitted effect of over 55% in size
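Growth kinetics read by CellTiter-Glo luminescence after ≥48 hr at 37 °C. Cells: DT40 Tdp1-/- stably carrying human TDP1, 400 per well, compound exposure in the absence of CPT (DMSO vehicle).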
HepG2 viability – counter-screen for TGF-b inhibitors: cytotoxicity in HepG2 cells | AID 588856 | Potency, µM (doses to about 46.1 µM), without a hit: top-dose activity change, negative = cytotoxicity, actives largely listed as cytotoxic | 410,000 compounds, 0.76% hits | HepG2 CAGA-GFP viability, ATP luminescence, 18 h; note: potency is the fitted concentration of half-maximal effect
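HepG2 CAGA-GFP cells (1000/well, DMEM with 1% FBS) received compound, then TGF-beta at 500 pg/mL final, and were incubated 18 hours at 37 degrees C. Viability was read by CellTiter-Glo luminescence. Media-only wells were set as complete cell-killing and DMSO as no toxicity.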
* marks the source's active call; other numbers are inactive results; ? = inconclusive; / = no result shown. Unless noted, calls come from the whole dose curve; as a rule, active = well fitted curve in the direction sought with a large enough effect; inconclusive = small, poorly fitted or top-dose-only effect, or another doubt; inactive = no such curve, though single readings can be large; an effect the other way counts as inactive or inconclusive.

SMILES	S-ASM inh	IL-1B inflam inh	TGFb inhibitor	DT40 TDP1 CPT	DT40 TDP1 no CPT	HepG2 viability
CCOc1ccc(CN2CCc3nc(N4CCN(c5ccccc5OC)CC4)ncc3C2)cc1OC	/	/	?	9.2µM*	10µM*	-9%
CN(C(=O)COC(=O)c1ccc(Cl)nc1)C1CCS(=O)(=O)C1 (stereo not drawn)	-3%	-13	-3%	-4%	-13%	-47%
O=C(NNC(=S)Nc1ccc(Cl)cc1Cl)c1cccnc1	0%	-2	-1%	7%	9%	-6%
C=CCNC(=S)N/N=C/c1cn(-c2ccccc2)nc1-c1ccc(OC)cc1	-10%	8	-17%	-27%	9.2µM*	-17%
COc1cccc(CSc2nc3n(n2)C(c2cccc(F)c2)C(C(=O)Nc2ccccc2C)=C(C)N3)c1 (stereo not drawn)	/	/	1%	4%	-3%	3%
COc1ccc(-c2nc(C)c(CCNC(=O)c3c(F)cccc3F)s2)cc1	/	/	10%	/	/	-21%
COc1ccc(C2=NOC(Cn3c(Cc4ccc(Cl)cc4)nc4c3c(=O)n(C)c(=O)n4C)C2)cc1 (stereo not drawn)	?	-29	7%	26µM*	23µM*	11%
COCC(=O)N(C)c1nnc(-c2ccc([N+](=O)[O-])cc2)s1	1%	-58*	19%	-29%	2%	2%
Cc1cccc(N(CC(=O)NCCSCc2ccccc2)S(=O)(=O)c2ccccc2)c1C	/	/	-12%	23µM*	?	-43%
Cc1cn(C)c(CC(=O)Nc2cccc(C#N)c2)c1C(=O)O	/	/	1%	-20%	0%	-3%
CC1CCCN(Cc2nc3c(c(=O)n(C)c(=O)n3C)n2Cc2ccc(Cl)cc2Cl)C1 (stereo not drawn)	/	/	0%	-2%	-26%	2%
COc1ccccc1N=C1SC(C(=O)Nc2cccc(Cl)c2Cl)C(N)=C1C(N)=O (stereo not drawn)	1%	-23	-10%	2.9µM*	3.3µM*	2%
COc1ccc(C(C)=O)cc1COC(=O)c1ccc(S(=O)(=O)N(C)C)cc1	1%	11	-1%	-7%	2%	-1%
O=C(NCC1CCCO1)c1cc2nc(-c3ccco3)cc(C(F)(F)Cl)n2n1 (stereo not drawn)	76%	7	9%	-4%	-5%	6%
COc1ccccc1CNC(=O)C(Cc1ccccc1)NC(=O)c1ccccc1 (stereo not drawn)	1%	0	7%	?	?	-9%
Cc1n[nH]c(=O)c2c(NC(=O)COC(=O)/C=C/c3cccc(C(F)(F)F)c3)oc(C)c12	-5%	11	0%	13%	17%	-5%
CC1Oc2ccccc2C=C1/C=N\NC(=O)c1cccnc1 (stereo not drawn)	143%	14	2%	-12%	-27%	3%
COc1ccc2nc(N(Cc3cccnc3)C(=O)C3CCCCC3)sc2c1	/	/	1%	?	-30%	-12%
NNc1nc2c(-c3ccc(Cl)cc3)nnn2c2ccccc12	206%	2	0%	10µM*	?	-24%
CCCc1cc(=O)oc2c3c(cc(OCC(=O)NCCN4CCOCC4)c12)OC(C)(C)CC3	13%	?	8%	?	?	-14%
CCOC(=O)C1CCCN(CC(=O)Nc2c(C(=O)OC)[nH]c3ccc(Br)cc23)C1 (stereo not drawn)	-6%	24	?	16µM*	21µM*	-38%
Cc1nc(N2CCN(c3ccccc3)CC2)[nH]c(=O)c1C	3%	1	0%	-5%	?	-17%
COc1ccc(S(=O)(=O)NCCc2csc(-c3cccnc3)n2)cc1	11%	1	-6%	15µM*	-29%	2%
C/C(=N\Nc1cc(C)nc(-c2ccccc2O)n1)c1ccccc1O	?	7	-10%	-86%	13µM*	-12%
O=C(Cc1ccc(-c2ccccc2)cc1)NCc1cccnc1	3%	12	-13%	2.9µM*	6.5µM*	-11%
SMILES	S-ASM inh	IL-1B inflam inh	TGFb inhibitor	DT40 TDP1 CPT	DT40 TDP1 no CPT	HepG2 viability
CC(O)(c1ccccc1)c1nc(-c2ccc(F)c(Cl)c2)cs1 (stereo not drawn)	/	7	?	?	?	-50%
COc1ccc(NC(=O)C2Cc3c(-c4cccc(C(N)=O)c4)ccnc3O2)cc1OC (stereo not drawn)	/	16	43%	12µM*	7.3µM*	-22%
COc1cc(C=C(c2nc3ccccc3s2)c2nc3ccccc3s2)ccc1O	-27%	-90*	?	-18%	-28%	-33%
CC1(NC(=O)Cc2ccc(Cl)c(Cl)c2)CCS(=O)(=O)C1 (stereo not drawn)	2%	-5	9%	15%	4%	-3%
CC(=O)N1CCN(C(=O)c2ccc(Cl)c(S(=O)(=O)N3CCc4ccccc43)c2)CC1	2%	27	-9%	-27%	?	0%
COc1ccc(OC)c(NS(=O)(=O)c2ccc(-c3coc(C)n3)cc2)c1	0%	31	-9%	?	?	-3%
COc1ccc(-n2c(=O)c3c4c(sc3n(Cc3ccccc3)c2=O)CCC4)c(OC)c1	/	/	-1%	?	23µM*	-1%
COc1cccc(S(=O)(=O)Nc2ccc3c(c2)[C@@H]2C[C@H](CC(=O)NCCc4ccccc4)O[C@H](CO)[C@@H]2O3)c1	/	-13	-4%	23µM*	16µM*	-10%
CCCC1c2ccc(C)n2CCN1C(=O)Nc1ccccc1Cl (stereo not drawn)	14%	-21	-3%	-28%	21µM*	-1%
COc1cccc(NC(=O)CCC(=O)N2Cc3ccccc3Oc3ncccc32)c1	/	/	-3%	-24%	-18%	22%
CCOC(=O)C1=C[C@@H](C(C)C)N(S(=O)(=O)c2ccc(C)cc2)[C@H]1c1ccccc1F	/	-3	?	?	?	-10%
O=S1(=O)CCC(N=Nc2c(O)n(Cc3ccccc3)c3ccccc23)C1 (stereo not drawn)	-15%	-9	7%	21µM*	?	-4%
O=C(c1ccccc1)N1N=C(c2ccc(F)cc2)CC1(O)C(F)(F)F (stereo not drawn)	-2%	-4	?	-17%	?	-44%
CCOC(=O)C1=C(C)Nc2ncnn2C1c1cc(Br)ccc1F (stereo not drawn)	80%	13	-25%	?	26µM*	-14%
Cc1c(Cl)cccc1NC(=O)CNC(=O)c1cn(-c2ccccc2)nc1-c1cccnc1	-7%	0	-21%	?	?	-8%
COc1cc(O)c(C(CCN2CCCC(C)C2)c2ccc3c(c2)OCO3)c(OC)c1 (stereo not drawn)	4%	0	?	16µM*	16µM*	-26%
